According to PubChem BioAssay (Tox21):
Values without a mark were called inactive. Inconclusive results are not listed. Entries that show only a call come without a potency. Activity calls are given as the source filed them. Unless noted, the call rests on the fitted dose curve; in most records, active means well fitted curve in the direction sought with a large enough effect in the repeat runs; inconclusive means weak or mixed curves; inactive means no such curve, though single readings can be large; an effect the other way counts as inactive or inconclusive.

Key:
[1] = qHTS assay to identify small molecule antagonists of the sonic hedgehog signaling (Shh) pathway (AID 1259369; calls by dose curve; further: nearly all actives have a fitted effect of over 45% in size)
How it was run: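 For antagonist detection, the reporter line received test compounds together with conditioned medium, incubated 24hr at 37 C, 5% CO2, then luminescence was recorded following 30min room-temperature luciferase reagent incubation.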

[2] = target: Estrogen receptor beta (Homo sapiens) (UniProt Q92731); assay: qHTS assay to identify small molecule agonists of the estrogen receptor beta (ER-beta) signaling pathway (AID 1259377; active means well fitted activation curve with a large enough effect in the signal ratio in the repeat runs, not every such curve was filed as active; the % refers to the signal ratio)
Chain of Estrogen receptor beta (Homo sapiens) (Q92731 whole entry, looked up): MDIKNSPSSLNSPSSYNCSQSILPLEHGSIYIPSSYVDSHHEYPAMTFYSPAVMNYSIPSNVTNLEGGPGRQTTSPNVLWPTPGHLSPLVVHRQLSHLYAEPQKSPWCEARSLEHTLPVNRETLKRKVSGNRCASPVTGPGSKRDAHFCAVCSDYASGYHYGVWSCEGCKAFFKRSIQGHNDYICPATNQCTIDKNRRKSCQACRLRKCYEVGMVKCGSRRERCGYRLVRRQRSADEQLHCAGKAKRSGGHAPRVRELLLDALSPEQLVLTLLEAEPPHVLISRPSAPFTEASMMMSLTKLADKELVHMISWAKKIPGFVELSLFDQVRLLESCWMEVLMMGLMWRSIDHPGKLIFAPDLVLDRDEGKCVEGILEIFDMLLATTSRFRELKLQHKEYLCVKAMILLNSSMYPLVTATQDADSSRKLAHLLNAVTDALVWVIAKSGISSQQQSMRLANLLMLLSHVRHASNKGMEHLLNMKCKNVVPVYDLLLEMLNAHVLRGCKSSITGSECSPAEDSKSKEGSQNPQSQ
How it was run: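 Reporter cells (HEK293T, ER-beta-UAS-bla) receive compounds or DMSO after a 6 hr pre-incubation. They then incubate 16 hr at 37C/5% CO2, and fluorescence from LiveBLAzer B/G substrate is measured after 2 hours at room temperature.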

[3] = target: Estrogen receptor beta (Homo sapiens) (UniProt Q92731); assay: qHTS assay to identify small molecule antagonists of the estrogen receptor beta (ER-beta) signaling pathway (AID 1259378; active means well fitted inhibition curve with a large enough effect in the signal ratio in the repeat runs, not every such curve was filed as active; the % refers to the signal ratio; further: potency means the concentration at half of the fitted maximal effect)
How it was run: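 Antagonist mode: compounds added to beta-lactamase reporter HEK293T ER-beta-UAS cells stimulated with E2 (1nM final), 16 hr at 37C. LiveBLAzer B/G FRET substrate, 2 hours room temperature, fluorescence read-out.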

[4] = qHTS assay to identify small molecule agonists of the androgen receptor (AR) signaling pathway in the presence of an antagonist - cell viability counter screen (AID 1259379);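 further: MDA-kb2 human breast cancer cells carrying an MMTV luciferase reporter; series mostly up to about 92 µM; nearly all actives have a fitted effect of over 25% in size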
How it was run: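 Seed MDA-kb2 at 3,000 cells/well; incubate 5 hr, 37C, 0% CO2. Add nilutamide to 3.0uM final, then pin compounds at 15 concentrations. Incubate 16 hr. Add CellTiter-Fluor at 15 hr, read fluorescence after 1 hr.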

[5] = qHTS assay to identify small molecule antagonists of the estrogen receptor beta (ER-beta) signaling pathway - cell viability counter screen (AID 1259382);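 further: HEK293T cells carrying ER-beta-UAS-bla reporter stimulated with estradiol; series mostly up to about 92 µM; nearly all actives have a fitted effect of over 55% in size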
How it was run: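 In this multiplexed counter screen, cells were seeded at 2,000 per well in medium with 2% charcoal-stripped FBS and incubated 6 hr before compound and 1nM final E2 were added. Sixteen hours later, ATP-based luminescence reported viability.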

[6] = target: Estrogen receptor (Homo sapiens) (UniProt P03372); assay: qHTS assay to identify small molecule agonists of the estrogen receptor alpha (ER-alpha) signaling pathway in the presence of an antagonist (AID 1259383; calls by dose curve; further: nearly all actives have a fitted effect of over 15% in size; further: potency means the concentration at half of the fitted maximal effect; on activation: top concentration of the series differs between compounds)
Chain of Estrogen receptor (Homo sapiens) (P03372 whole entry, looked up): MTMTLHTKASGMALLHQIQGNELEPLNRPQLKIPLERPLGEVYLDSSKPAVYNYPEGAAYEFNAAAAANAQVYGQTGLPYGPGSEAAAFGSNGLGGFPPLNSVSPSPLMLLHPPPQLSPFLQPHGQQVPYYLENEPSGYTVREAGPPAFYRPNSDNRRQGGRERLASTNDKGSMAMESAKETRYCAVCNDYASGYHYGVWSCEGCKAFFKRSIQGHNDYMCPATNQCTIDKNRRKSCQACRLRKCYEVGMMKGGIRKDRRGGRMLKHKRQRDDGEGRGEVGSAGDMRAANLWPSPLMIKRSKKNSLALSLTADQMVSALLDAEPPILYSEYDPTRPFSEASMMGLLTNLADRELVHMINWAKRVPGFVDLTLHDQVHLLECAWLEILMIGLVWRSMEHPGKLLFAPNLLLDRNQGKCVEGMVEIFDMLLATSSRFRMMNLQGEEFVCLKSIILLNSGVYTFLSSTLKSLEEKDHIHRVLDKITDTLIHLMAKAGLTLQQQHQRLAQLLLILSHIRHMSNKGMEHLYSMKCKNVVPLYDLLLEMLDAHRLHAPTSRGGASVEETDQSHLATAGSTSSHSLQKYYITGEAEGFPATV
How it was run: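 Stably transfected VM7Luc4E2 reporter cells, kept 5 days in charcoal-stripped serum, received ICI-182,780 at 10.0nM final before compound addition. Following 22hr incubation at 37C and 5% CO2, luciferase signal was read by luminescence.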

[7] = qHTS assay to identify small molecule agonists of the estrogen receptor alpha (ER-alpha) signaling pathway in the presence of an antagonist - cell viability counter screen (AID 1259386);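 further: series mostly up to about 92 µM; cells exposed to compounds for 22 h at 37 °C before the viability read; nearly all actives have a fitted effect of over 30% in size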
How it was run: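 Viability counter screen using VM7Luc4E2 (full-length ER-alpha, four ERE-luciferase). The cells were treated with compounds alongside ICI-182,780 10.0nM for 22hr, and live-cell protease fluorescence was quantified with CellTiter-Fluor.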

[8] = qHTS assay to identify small molecule antagonists of the TGF-beta/Smad signaling pathway - cell viability counter screen (AID 1346824); further: nearly all actives have a fitted effect of over 50% in size
How it was run: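 Cytotoxicity counter-screen run in the same wells as the beta-lactamase Smad reporter read: CellTiter-Glo luminescence after 30 min at room temperature. HEK 293T SBE-bla cells had 5 hr compound exposure at 37 C with TGF-beta1 (0.25 ng/mL stock).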

[9] = qHTS assay to identify small molecule agonists of the TGF-beta/Smad signaling pathway - cell viability counter screen (AID 1346829); further: top concentration of the series differs between compounds; nearly all actives have a fitted effect of over 45% in size
How it was run: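 Tox21 qHTS format: SBE-bla HEK 293T cells treated with DMSO-dissolved compounds for 5 hr; CellTiter-Glo luminescence after 30 min at room temperature.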

[10] = qHTS assay to identify small molecule agonists of the TGF-beta/Smad signaling pathway (AID 1346859; active means well fitted activation curve with a large enough effect in the signal ratio in the repeat runs, not every such curve was filed as active; the % refers to the signal ratio; further: series mostly up to about 77 µM)
How it was run: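 Screening used HEK 293T SBE-bla cells at 4,000/well. Test agents: 5 hr, 37 C. Detection: FRET substrate, 2 hr RT, then excitation 405 nm with emissions at 460 and 530 nm.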

[11] = qHTS assay to identify small molecule agonists of the estrogen receptor beta (ER-beta) signaling pathway - cell viability counter screen (AID 1259380); further: nearly all actives have a fitted effect of over 30% in size
How it was run: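 CellTiter-Glo read, 30 min RT, same wells as bla assay; cells ER-beta-UAS-bla HEK293T; 16 hr compound, 37C; medium 2% charcoal-stripped FBS.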

[12] = qHTS assay to identify small molecule agonists or antagonists of the thyroid stimulating hormone receptor (TSHR) signaling pathway - wild type cell line counter screen (AID 1259384; calls by dose curve)
How it was run: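 Counter screen in untransfected Hek293: compounds (15-point titration, triplicate) plus phosphodiesterase inhibitor Ro20-1724 added after 18 h plating; 30 min RT. Intracellular cAMP via competitive d2/cryptate immunoassay, 1 h incubation.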

[13] = target: Thyrotropin receptor (Homo sapiens) (UniProt P16473); assay: qHTS assay to identify small molecule antagonists of the thyroid stimulating hormone receptor (TSHR) signaling pathway (AID 1259385; calls by dose curve; further: nearly all actives have a fitted effect of over 20% in size)
Chain of Thyrotropin receptor (Homo sapiens) (P16473 whole entry, looked up): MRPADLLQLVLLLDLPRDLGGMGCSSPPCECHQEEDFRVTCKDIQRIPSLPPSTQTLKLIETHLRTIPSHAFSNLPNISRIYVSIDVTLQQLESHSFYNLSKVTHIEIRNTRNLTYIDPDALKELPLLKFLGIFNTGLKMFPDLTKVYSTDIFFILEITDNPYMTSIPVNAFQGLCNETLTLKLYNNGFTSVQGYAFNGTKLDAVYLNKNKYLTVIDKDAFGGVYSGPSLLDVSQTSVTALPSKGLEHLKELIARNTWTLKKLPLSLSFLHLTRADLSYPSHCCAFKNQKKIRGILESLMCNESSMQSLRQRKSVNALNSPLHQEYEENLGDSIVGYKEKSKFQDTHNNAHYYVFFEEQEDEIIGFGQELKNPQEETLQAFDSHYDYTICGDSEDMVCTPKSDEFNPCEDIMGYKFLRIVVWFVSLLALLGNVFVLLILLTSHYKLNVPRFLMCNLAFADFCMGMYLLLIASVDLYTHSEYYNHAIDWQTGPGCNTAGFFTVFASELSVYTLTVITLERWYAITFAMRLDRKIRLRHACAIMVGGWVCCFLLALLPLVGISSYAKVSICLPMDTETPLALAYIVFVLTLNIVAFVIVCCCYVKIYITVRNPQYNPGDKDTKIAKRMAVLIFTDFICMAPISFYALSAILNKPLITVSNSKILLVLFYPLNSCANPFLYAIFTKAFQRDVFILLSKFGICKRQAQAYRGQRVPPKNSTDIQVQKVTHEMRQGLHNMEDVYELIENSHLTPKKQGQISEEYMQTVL
How it was run: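 Antagonist mode: compound-treated TSHR-expressing HEK293 cells were stimulated with 1.5 ng/mL TSH (final) in presence of Ro20-1724 for 30 min at RT. HTRF cAMP detection after 1 h; each compound tested at 15 concentrations, triplicate.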

[14] = target: Progesterone receptor (Homo sapiens) (UniProt P06401); assay: qHTS assay to identify small molecule agonists of the progesterone receptor (PR) signaling pathway (AID 1346784; calls by dose curve; further: nearly all actives have a fitted effect of over 30% in size; further: potency means the concentration at half of the fitted maximal effect)
Chain of Progesterone receptor (Homo sapiens) (P06401 whole entry, looked up): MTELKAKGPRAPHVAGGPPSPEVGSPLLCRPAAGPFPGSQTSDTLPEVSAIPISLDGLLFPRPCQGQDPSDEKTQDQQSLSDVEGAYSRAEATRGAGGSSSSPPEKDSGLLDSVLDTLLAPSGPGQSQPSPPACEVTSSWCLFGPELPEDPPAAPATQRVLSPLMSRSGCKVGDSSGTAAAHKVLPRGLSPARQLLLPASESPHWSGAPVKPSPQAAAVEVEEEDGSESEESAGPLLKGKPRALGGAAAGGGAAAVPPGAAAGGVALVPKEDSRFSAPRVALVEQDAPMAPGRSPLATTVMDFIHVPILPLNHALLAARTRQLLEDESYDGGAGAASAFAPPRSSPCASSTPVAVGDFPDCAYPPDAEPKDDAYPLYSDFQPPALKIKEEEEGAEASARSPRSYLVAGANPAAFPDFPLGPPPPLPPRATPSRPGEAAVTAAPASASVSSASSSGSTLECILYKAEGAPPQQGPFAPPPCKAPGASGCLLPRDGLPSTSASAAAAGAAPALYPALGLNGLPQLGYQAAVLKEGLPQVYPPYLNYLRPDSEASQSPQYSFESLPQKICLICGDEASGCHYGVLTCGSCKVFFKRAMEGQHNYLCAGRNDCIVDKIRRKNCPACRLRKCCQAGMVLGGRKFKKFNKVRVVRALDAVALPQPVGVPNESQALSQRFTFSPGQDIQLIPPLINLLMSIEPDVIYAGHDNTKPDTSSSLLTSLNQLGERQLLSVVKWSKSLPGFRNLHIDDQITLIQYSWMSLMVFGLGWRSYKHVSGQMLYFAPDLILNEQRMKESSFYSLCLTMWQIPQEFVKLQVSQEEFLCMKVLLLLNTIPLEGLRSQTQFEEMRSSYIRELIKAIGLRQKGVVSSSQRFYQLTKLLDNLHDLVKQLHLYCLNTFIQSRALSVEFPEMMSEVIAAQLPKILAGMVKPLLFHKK
How it was run: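 Reporter assay, GripTite PR-UAS-bla HEK 293T cells: 16 hr exposure to DMSO-dissolved compounds at 37C, 5% CO2, in steroid-depleted (2% charcoal-stripped FBS) medium; beta-lactamase measured by FRET fluorescence.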

[15] = target: Progesterone receptor (Homo sapiens) (UniProt P06401); assay: qHTS assay to identify small molecule antagonists of the progesterone receptor (PR) signaling pathway (AID 1346795; active means well fitted inhibition curve with a large enough effect in the signal ratio in the repeat runs, not every such curve was filed as active; the % refers to the signal ratio; further: potency means the concentration at half of the fitted maximal effect)
How it was run: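 Stimulus R5020 at 1 nM final; cells HEK293T PR-UAS-bla; medium with 2% charcoal-stripped FBS; compound exposure 16 hr at 37C, 5% CO2; detection by FRET beta-lactamase substrate, 2 hr, room temperature.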

[16] = qHTS assay to identify small molecule antagonists of the progesterone receptor (PR) signaling pathway - cell viability counter screen (AID 1346798); further: series mostly up to about 92 µM; nearly all actives have a fitted effect of over 50% in size
How it was run: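 In the same plates used for the beta-lactamase readout, cell viability of compound- and R5020-treated PR-UAS-bla HEK293T cells (16 hr, 37C) was assessed by CellTiter-Glo luminescence.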

[17] = qHTS assay to identify small molecule agonists of the progesterone receptor (PR) signaling pathway - cell viability counter screen (AID 1346799; calls by dose curve; further: nearly all actives have a fitted effect of over 45% in size)
How it was run: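 Multiplexed viability read: CellTiter-Glo luminescence, 30 min RT, following LiveBLAzer FRET measurement on PR-UAS-bla HEK293T cells exposed to compounds 16 hr.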

[18] = target: Thyrotropin-releasing hormone receptor (Homo sapiens) (UniProt P34981); assay: qHTS assay to identify small molecule antagonists of the thyrotropin-releasing hormone receptor (TRHR) signaling pathway (AID 1346877; active means well fitted inhibition curve with a large enough effect in the repeat runs, not every such curve was filed as active; further: series mostly up to about 51 µM)
Chain of Thyrotropin-releasing hormone receptor (Homo sapiens) (P34981 whole entry, looked up): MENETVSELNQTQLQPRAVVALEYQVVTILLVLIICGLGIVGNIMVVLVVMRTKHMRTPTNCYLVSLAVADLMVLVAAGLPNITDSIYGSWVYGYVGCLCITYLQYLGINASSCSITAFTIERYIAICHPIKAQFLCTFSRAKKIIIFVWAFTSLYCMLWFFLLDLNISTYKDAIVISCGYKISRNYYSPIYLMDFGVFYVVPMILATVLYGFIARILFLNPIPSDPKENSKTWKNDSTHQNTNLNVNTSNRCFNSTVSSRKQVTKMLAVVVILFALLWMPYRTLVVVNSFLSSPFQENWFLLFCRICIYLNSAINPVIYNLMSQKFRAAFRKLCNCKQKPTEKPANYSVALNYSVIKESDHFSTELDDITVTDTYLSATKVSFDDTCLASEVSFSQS
How it was run: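 Following an 18 h incubation at 37 °C and a 2 h calcium dye load, TRHR-HEK293 cells were exposed to compound (5 min, room temperature) and challenged with TRH, 1 nM final.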

[19] = target: Androgen receptor (Homo sapiens) (UniProt P10275); assay: qHTS assay to identify small molecule agonists of the androgen receptor (AR) signaling pathway in the presence of an antagonist (AID 1259381; calls by dose curve; further: nearly all actives have a fitted effect of over 15% in size)
Chain of Androgen receptor (Homo sapiens) (P10275 whole entry, looked up): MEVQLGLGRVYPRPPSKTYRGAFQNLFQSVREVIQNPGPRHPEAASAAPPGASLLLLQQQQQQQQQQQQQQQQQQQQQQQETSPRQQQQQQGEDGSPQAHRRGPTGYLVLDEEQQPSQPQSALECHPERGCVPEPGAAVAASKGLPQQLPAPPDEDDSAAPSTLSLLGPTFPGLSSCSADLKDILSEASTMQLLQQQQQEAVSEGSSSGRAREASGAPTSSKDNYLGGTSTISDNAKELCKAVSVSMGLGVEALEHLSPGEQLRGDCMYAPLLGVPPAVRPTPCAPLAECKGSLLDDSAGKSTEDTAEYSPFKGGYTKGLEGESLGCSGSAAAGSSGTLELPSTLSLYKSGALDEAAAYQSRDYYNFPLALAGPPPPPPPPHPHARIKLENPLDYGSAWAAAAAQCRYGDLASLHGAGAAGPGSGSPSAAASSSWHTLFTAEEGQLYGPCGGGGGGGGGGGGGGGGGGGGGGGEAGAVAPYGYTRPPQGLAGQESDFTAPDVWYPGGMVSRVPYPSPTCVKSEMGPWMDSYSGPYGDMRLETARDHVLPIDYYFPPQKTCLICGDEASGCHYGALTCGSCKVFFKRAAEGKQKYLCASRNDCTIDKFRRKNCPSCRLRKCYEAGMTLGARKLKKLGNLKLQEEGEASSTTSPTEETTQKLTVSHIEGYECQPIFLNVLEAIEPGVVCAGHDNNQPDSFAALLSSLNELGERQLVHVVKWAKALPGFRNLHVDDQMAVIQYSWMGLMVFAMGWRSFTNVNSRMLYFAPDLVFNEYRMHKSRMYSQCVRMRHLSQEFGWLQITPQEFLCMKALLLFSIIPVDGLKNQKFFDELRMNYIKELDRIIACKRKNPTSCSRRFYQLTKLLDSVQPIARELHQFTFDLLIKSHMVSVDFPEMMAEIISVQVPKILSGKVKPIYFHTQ
How it was run: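 Test compounds at 15 concentrations were incubated for 16hr with MDA-kb2 reporter cells in presence of 3.0uM nilutamide (final). Signal: ONE-Glo luciferase luminescence.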

SMILES | Potency [1] | outcome [2] | Potency [3] | Potency [4] | Potency [5] | Potency [6] | outcome [7] | outcome [8] | outcome [9] | outcome [10] | Potency [11] | outcome [12] | Potency [13] | Potency [14] | Potency [15] | Potency [16] | Potency [17] | outcome [18] | Potency [19]
Cc1c(C)n(CCN(C)C)c2ccc(C(=O)OCCN(C)C)cc12 | inactive | inactive | inactive | inactive | inactive | inactive | inactive | inactive | inactive | inactive | – | – | – | – | – | – | – | – | –
O=C(O)C1CCC1 | inactive | inactive | – | inactive | inactive | inactive | inactive | inactive | inactive | inactive | inactive | inactive | inactive | inactive | inactive | inactive | inactive | inactive | –
OCC(CO)(CO)COCC(CO)(CO)CO | inactive | – | – | inactive | – | inactive | inactive | inactive | – | inactive | inactive | inactive | inactive | inactive | inactive | inactive | inactive | inactive | –
Oc1ccc2c(c1)OC[C@@H](N1CCC(O)(c3ccc(F)cc3)CC1)[C@H]2O | – | inactive | – | inactive | inactive | 0.668 µM (active) | – | inactive | inactive | inactive | inactive | inactive | inactive | inactive | 10.6 µM (active) | inactive | inactive | inactive | –
CC(O)CN(CCCN(C)C)CCCN(C)C (stereo not drawn) | inactive | inactive | inactive | inactive | inactive | – | inactive | – | inactive | inactive | inactive | – | – | inactive | – | inactive | – | – | –
CC/C=C\C#N | – | inactive | inactive | inactive | – | inactive | inactive | inactive | inactive | inactive | inactive | inactive | inactive | inactive | inactive | inactive | – | – | –
N#CCc1ccccc1[N+](=O)[O-] | – | inactive | inactive | inactive | inactive | – | inactive | inactive | inactive | inactive | inactive | inactive | inactive | inactive | inactive | inactive | – | inactive | –
OCC(O)[C@@H](O)[C@H](O)[C@H](O)CO[C@H]1O[C@H](CO)[C@@H](O)[C@H](O)[C@H]1O (stereo partly drawn) | – | inactive | inactive | inactive | inactive | – | – | inactive | inactive | inactive | inactive | inactive | inactive | inactive | inactive | inactive | inactive | inactive | –
CCC(=O)c1cccc(Cl)c1 | inactive | – | – | inactive | inactive | – | inactive | inactive | inactive | inactive | inactive | inactive | inactive | 1.97 µM (active) | inactive | inactive | – | – | –
CCN1CCCC(OC(=O)C(c2ccccc2)c2ccccc2)C1 (stereo not drawn) | inactive | inactive | – | inactive | inactive | inactive | inactive | inactive | inactive | inactive | – | inactive | inactive | inactive | – | – | – | inactive | –
CCOC(=O)Nc1ccc2c(c1)N(C(=O)CCN1CCOCC1)c1ccccc1S2 | – | inactive | inactive | inactive | – | inactive | – | inactive | – | inactive | inactive | inactive | inactive | inactive | – | inactive | inactive | – | inactive
Cc1cc(C)c(NC(=O)CN(CC(=O)O)CC(=O)O)c(C)c1Br | inactive | – | inactive | inactive | – | – | inactive | inactive | inactive | inactive | inactive | – | – | inactive | inactive | inactive | inactive | – | –
OC1OC[C@@H](O)[C@H](O)[C@H]1O (stereo partly drawn) | inactive | – | inactive | inactive | inactive | – | inactive | inactive | inactive | inactive | inactive | – | – | inactive | inactive | inactive | inactive | inactive | –
CCCCCCCCCCCCI | – | – | – | inactive | inactive | – | – | inactive | inactive | inactive | – | inactive | inactive | inactive | inactive | inactive | inactive | inactive | –
CCOC(=O)[C@H](CCc1ccccc1)N[C@@H](C)C(=O)N1CCC[C@H]1C(=O)O | inactive | – | – | inactive | inactive | – | inactive | inactive | inactive | inactive | – | inactive | inactive | – | – | inactive | inactive | inactive | –
C(=C(c1ccccc1)c1ccccc1)c1ccccc1 | – | inactive | 1.54 µM (active) | inactive | inactive | 17.2 µM (active) | inactive | inactive | inactive | inactive | – | – | – | inactive | 12.2 µM (active) | inactive | – | – | –
O=[N+]([O-])c1ccc(Oc2ccc([N+](=O)[O-])cc2)cc1 | inactive | inactive | inactive | inactive | – | inactive | inactive | inactive | inactive | inactive | inactive | – | – | inactive | 3.94 µM (active) | – | – | – | –
CO[Si](CCCNCCC[Si](OC)(OC)OC)(OC)OC | – | – | – | inactive | inactive | inactive | – | inactive | inactive | inactive | inactive | inactive | inactive | inactive | – | inactive | inactive | – | –
Cc1nc(-c2ccc(OCC(C)C)c(C#N)c2)sc1C(=O)O | inactive | – | – | inactive | inactive | inactive | inactive | inactive | inactive | – | – | inactive | – | inactive | – | inactive | inactive | – | inactive
